SMILES strings stand for the structures. Activity calls are given as the source filed them. Unless noted, no rule for the calls is given here.

The test system of assay [1] is Wnt5a (protein binding on small-molecule microarray). Kind of assay: Wnt5a binders on small-molecule microarray, primary screen, biophysical, 635/667 nm fluorescence (AID 1142).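 Also: fluorescence read at 667 nm with signal to noise per printed feature.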 The settings on record: 635 nm fluorescence, higher = more signal.
Assay [2] can be described thus: cell viability in Huh7 cells, primary screen, cytotoxicity control for HCV replication inhibitor project, CellTiter-Glo luminescence, basal, 48 h (AID 1143).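 Also: Huh7 hepatoma cells carrying a hepatitis C replication reporter with no stimulus; test concentration not given here.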 The settings on record: Huh7 HCV replicon, higher = more signal, called active from +8 up or from −8 down. For orientation: ATP-based viability assays read luminescence as a measure of living cells.
A short description of assay [3]: P. aeruginosa biofilm formation inhibitors, primary screen, PAO1 strain, BacTiter-Glo luminescence, LB-PBS (AID 1144). The settings on record: 12 h, higher = more signal.
Assay [4] in a line: CREB reporter modulators without forskolin, primary screen, cell-based, PC12, CRE-LacZ reporter, unstimulated (AID 1145). The note with it: no forskolin, luminescence, 4.5 h, higher = more signal, called active from +8 up or from −8 down.
The nature of assay [5]: CREB reporter modulators under forskolin, primary screen, cell-based, PC12, CRE-LacZ reporter, forskolin-stimulated (AID 1146).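 Also: PC12 cells with 6xCRE LacZ reporter stimulated by forskolin 10 µM; beta-galactosidase reporter signal reflecting CREB driven transcription.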 The note with it: luminescence, 4.5 h, higher = more signal, called active from +8 up or from −8 down.
Assay [6] deals with Streptavidin (Streptomyces avidinii) (UniProt P22629). In words: streptavidin binders on small-molecule microarray, primary screen, artefact control for SMM compound annotation, biophysical, 635/667 nm fluorescence (AID 1147).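 Also: signal reflects streptavidin binding to arrayed compounds as a control protein.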 The settings on record: streptavidin binding, higher = more signal.
Chain of Streptavidin (Streptomyces avidinii) (P22629 whole entry, looked up): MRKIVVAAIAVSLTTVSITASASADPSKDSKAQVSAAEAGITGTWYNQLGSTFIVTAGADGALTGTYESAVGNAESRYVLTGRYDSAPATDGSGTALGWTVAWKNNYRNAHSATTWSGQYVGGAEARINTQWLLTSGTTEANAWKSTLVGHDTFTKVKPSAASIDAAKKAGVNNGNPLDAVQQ
Assay [7] is described as follows: small-molecule binders of probe aInhba, primary screen, biochemical, small-molecule microarray, 635/667 nm fluorescence (AID 1148).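 Also: score merges 667nm spot fluorescence with signal-to-noise for antibody binding to printed compounds.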 The settings on record: higher = more signal.
Assay [8] addresses Torsin-1A (Homo sapiens) (UniProt O14656). Kind of assay: torsin A binders from cell lysate, primary screen, small-molecule microarray, wild-type, 635/667 nm (AID 1149). The settings on record: COS7 hTOR1A-WT lysate, 635 nm fluorescence, higher = more signal.
Assay [9] shares this target. In words: small-molecule binders of mutant TOR1A in lysate, primary screen, cell lysate, small-molecule microarray, COS7 lysate, 635/667 nm fluorescence (AID 1150).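 Also: score pools 667 nm emission and signal to noise measuring lysate protein binding.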 The note with it: COS7 hTOR1A mutant lysate, 635 nm fluorescence, higher = more signal.
Assay [10] relates to Sonic hedgehog protein (Shh). In words: small-molecule binders of Shh protein, primary screen, biochemical, small-molecule microarray, 635/667 nm fluorescence (AID 1151).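 Also: Shh protein binding to compounds spotted on small-molecule microarray slides; score combines spot fluorescence intensity with signal-to-noise across triplicate slides.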 The note with it: small-molecule microarray binding, 635 nm fluorescence; higher = more signal.
Assay [11] can be described thus: E. coli DRC41 culture turbidity changes, primary screen, E. coli filamentation inducer project, strain DRC41, OD650, 48 h (AID 1152).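 Also: E. coli MC1000 strain DRC41 lacking acrAB efflux pump and sulA.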 The note with it: E. coli DRC41 (acrAB sulA), higher = more signal, called active from +8 up or from −8 down.
Assay [12] in a line: small-molecule binders of probe aLefty1, primary screen, biochemical, small-molecule microarray, 635/667 nm fluorescence (AID 1153).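 Also: score merges spot fluorescence with signal-to-noise ratio from the scanned slide images.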 The note with it: higher = more signal.
Assay [13] can be described thus: PSAC antagonists in infected red cells, primary screen, cell-based, P. falciparum Indochina, OD700, 1 h (AID 1154). The note with it: P. falciparum Indochina infected RBC osmotic lysis, higher = more signal, called active from +8 up or from −8 down.
A short description of assay [14]: PSAC antagonists in infected red cells, primary screen, cell-based, P. falciparum Indochina, OD700, 2 h (AID 1155).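 Also: lysis reports solute entry through the parasite surface anion channel PSAC; channel blockers reduce lysis of infected cells.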 The note with it: P. falciparum Indochina infected erythrocytes, osmotic lysis OD700; higher = more signal, called active from +8 up or from −8 down.
The nature of assay [15]: osmotic lysis modulators in infected erythrocytes, primary screen, PSAC antagonist project, cell-based, P. falciparum Indochina, OD700, 3 h (AID 1156). The settings on record: higher = more signal, called active from +8 up or from −8 down.
A short description of assay [16]: PSAC antagonists in infected red cells, primary screen, cell-based, P. falciparum Indochina, OD700, 18 h (AID 1157). The settings on record: P. falciparum Indochina infected erythrocytes, osmotic lysis OD700, 18 h; higher = more signal, called active from +8 up or from −8 down.
Assay [17] in a line: modulators of S6 phosphorylation in cells, primary screen, cell-based, A549, cytoblot, luminescence, serum-stimulated (AID 1158).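 Also: serum-stimulated A549 lung adenocarcinoma cells; signal is phosphorylated S6 detected by cytoblot immunostaining with HRP secondary.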 The note with it: A549 phospho-S6 cytoblot, 5 h, higher = more signal.
Assay [18] concerns the target NADPH oxidase 2 (Homo sapiens) (UniProt P04839). In words: NOX2-dependent H2O2 signal modulators, primary screen, NOX inhibitor project, cell-based, HEK293-NOX2, PMA-stimulated, Amplex Red fluorescence (AID 1159). Also: test concentration not given here. The settings on record: 45 min, higher = more signal, called active from +8 up or from −8 down.
Assay [19] addresses NADPH oxidase 4 (Homo sapiens) (UniProt Q9NPH5). Kind of assay: NOX4-dependent H2O2 signal modulators, primary screen, NOX inhibitor project, cell-based, HEK293-NOX4, tetracycline-induced, Amplex Red fluorescence (AID 1160). The note with it: 45 min, higher = more signal, called active from +8 up or from −8 down.
The target of assay [20] is NADPH oxidase 5 (Homo sapiens) (UniProt Q96PH1). Kind of assay: NOX5-dependent H2O2 signal modulators, primary screen, NOX inhibitor project, cell-based, HEK293-NOX5, Amplex Red fluorescence (AID 1161). The note with it: HEK293-NOX5, ionomycin, 45 min, higher = more signal.
Chain of NADPH oxidase 5 (Homo sapiens) (Q96PH1 whole entry, looked up): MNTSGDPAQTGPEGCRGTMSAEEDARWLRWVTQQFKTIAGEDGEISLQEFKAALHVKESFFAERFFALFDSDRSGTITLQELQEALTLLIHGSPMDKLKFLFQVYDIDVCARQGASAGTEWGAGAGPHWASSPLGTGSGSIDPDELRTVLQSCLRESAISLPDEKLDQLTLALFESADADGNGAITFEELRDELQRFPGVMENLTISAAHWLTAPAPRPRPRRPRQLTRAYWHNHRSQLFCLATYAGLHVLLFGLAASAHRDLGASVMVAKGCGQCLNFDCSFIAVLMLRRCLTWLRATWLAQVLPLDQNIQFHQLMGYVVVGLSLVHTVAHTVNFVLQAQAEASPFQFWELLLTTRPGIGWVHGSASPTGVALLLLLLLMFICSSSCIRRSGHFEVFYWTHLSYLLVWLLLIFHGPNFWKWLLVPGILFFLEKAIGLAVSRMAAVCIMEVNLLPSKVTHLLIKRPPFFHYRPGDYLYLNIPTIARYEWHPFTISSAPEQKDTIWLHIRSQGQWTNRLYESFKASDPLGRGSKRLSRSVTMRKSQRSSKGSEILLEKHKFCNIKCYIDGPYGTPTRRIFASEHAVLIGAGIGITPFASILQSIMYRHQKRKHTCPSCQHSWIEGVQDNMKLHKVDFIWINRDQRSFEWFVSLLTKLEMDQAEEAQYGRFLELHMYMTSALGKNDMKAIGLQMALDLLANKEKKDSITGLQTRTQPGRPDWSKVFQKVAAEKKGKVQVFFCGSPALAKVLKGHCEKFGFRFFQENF

Chain of NADPH oxidase 2 (Homo sapiens) (P04839 whole entry, looked up): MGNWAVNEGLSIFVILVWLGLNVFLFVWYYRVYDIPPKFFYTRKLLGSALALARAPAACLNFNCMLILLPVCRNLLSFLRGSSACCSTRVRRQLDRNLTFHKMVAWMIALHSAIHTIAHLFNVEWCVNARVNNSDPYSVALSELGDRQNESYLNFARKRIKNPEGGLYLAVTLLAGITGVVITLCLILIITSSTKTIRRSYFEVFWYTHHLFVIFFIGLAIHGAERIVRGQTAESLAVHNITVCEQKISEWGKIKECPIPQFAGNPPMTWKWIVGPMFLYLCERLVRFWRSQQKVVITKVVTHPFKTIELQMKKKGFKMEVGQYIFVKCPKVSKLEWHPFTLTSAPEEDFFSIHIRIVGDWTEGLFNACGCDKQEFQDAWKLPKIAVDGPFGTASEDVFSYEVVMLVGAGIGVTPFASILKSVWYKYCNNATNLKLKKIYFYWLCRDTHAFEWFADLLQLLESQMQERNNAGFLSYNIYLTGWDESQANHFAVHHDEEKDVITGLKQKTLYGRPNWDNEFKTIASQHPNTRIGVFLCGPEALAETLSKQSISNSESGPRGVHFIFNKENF
Chain of NADPH oxidase 4 (Homo sapiens) (Q9NPH5 whole entry, looked up): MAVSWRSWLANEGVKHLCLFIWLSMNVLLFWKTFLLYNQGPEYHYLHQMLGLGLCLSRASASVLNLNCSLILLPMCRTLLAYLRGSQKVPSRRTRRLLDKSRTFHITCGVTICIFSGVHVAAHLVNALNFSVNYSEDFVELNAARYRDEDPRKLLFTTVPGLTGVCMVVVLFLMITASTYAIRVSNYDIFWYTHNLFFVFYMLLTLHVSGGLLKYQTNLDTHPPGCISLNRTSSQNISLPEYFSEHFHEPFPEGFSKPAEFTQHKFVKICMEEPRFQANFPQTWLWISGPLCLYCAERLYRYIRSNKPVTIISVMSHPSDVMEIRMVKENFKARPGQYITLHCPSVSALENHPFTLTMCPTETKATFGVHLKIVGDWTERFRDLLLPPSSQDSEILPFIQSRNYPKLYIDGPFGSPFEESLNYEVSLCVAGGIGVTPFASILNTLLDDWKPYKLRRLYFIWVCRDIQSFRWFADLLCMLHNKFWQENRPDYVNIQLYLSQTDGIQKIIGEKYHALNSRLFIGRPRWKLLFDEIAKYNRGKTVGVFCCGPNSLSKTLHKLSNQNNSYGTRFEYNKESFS
Chain of Torsin-1A (Homo sapiens) (O14656 whole entry, looked up): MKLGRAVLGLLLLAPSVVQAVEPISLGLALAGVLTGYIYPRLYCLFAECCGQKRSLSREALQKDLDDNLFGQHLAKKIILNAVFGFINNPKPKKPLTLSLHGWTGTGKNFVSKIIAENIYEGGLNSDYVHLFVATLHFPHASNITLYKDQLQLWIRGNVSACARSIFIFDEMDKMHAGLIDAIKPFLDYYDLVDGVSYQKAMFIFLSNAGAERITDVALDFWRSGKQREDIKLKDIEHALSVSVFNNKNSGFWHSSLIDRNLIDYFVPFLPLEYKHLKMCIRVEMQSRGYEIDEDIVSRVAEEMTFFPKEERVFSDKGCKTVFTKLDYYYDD

Regarding `O=C(O)C1=CC[C@H]2C(=O)N(c3ccccc3)C(=O)[C@@H]12`, the composite z-score in [1] was 0.144; in assay [6], 1.22; in assay [7], 0.0448; with Torsin-1A (Homo sapiens) [8] it was 1; in the assay with Torsin-1A (Homo sapiens) [9], 0.448; in assay [10] it was -0.323. The composite z-score in [12] was 0.348. Also, the z-score in assay [2] was 0.704 (inactive); in assay [3] it was 0.317 (inactive); in assay [4], 0.173 (inactive); in assay [5], 0.676 (inactive); in assay [11], -0.569 (inactive); in [13], 0.61 (inactive). For the same compound, the z-score in [14] is 1.11 (inactive); in assay [15], -0.803 (inactive); in [16], 0.707 (inactive); in assay [17], -1; in [18], 0.536 (inactive); in [19], -0.267 (inactive). The z-score in [20] is -0.253.
On to `CN(C)CCCCCCNC(=O)[C@@H]1C[C@@H]2C(=O)N[C@@H](CCCC[N+](C)(C)C)C(=O)N2[C@@H]1c1cccc(OCCO)c1`, for which the composite z-score is 0.144 in [1]; -0.3 in assay [6]; 0.0569 in assay [7]; 0.327 in the assay with Torsin-1A (Homo sapiens) [8]; -0.284 in the assay with Torsin-1A (Homo sapiens) [9]; -0.371 in [10]. For the same compound, in [12], the composite z-score worked out at 0.0651. The z-score is -0.966 (inactive) in assay [2]; -0.217 (inactive) in [3]; -0.805 (inactive) in assay [4]; -0.416 (inactive) in assay [5]; 1.44 (inactive) in [11]; 5.12 (inactive) in assay [13]. Also, the z-score in [14] is -0.16 (inactive); in [15], 1.47 (inactive); in [16], -1.04 (inactive); in assay [17], 2.66; in assay [18], -0.0444 (inactive); in assay [19], 0.249 (inactive). This compound also gave a z-score in assay [20] of 1.55.
Take `CC1CC/C=C\[C@H]2OC34C=CCN(CCN5CCOCC5)C(=O)[C@H]3N(C(CO)C(C)C)C(=O)[C@@H]4C2C(=O)O1` (stereo not given in full): the composite z-score in assay [1] is 0.115; in assay [6] it was -0.0429; in assay [7] it was -0.128; with Torsin-1A (Homo sapiens) [8] it was 1; in the assay with Torsin-1A (Homo sapiens) [9] it was -0.05; in [10] it was 0.795. The same compound gave a composite z-score in assay [12] of -0.247. Besides, the z-score is 0.211 (inactive) in assay [2]; 1.52 (inactive) in assay [3]; -0.0778 (inactive) in assay [4]; 0.341 (inactive) in assay [5]; -0.481 (inactive) in assay [11]; 1.94 (inactive) in assay [13]. Further, the z-score in assay [14] was -0.184 (inactive); in [15], 0.927 (inactive); in assay [16], 0.233 (inactive); in [17], -0.69; in [18], 1.13 (inactive); in [19] it was -0.728 (inactive). This compound came in with a z-score in assay [20] of 1.91.
Regarding `O=C(NCC(F)(F)F)[C@@H]1c2ccccc2C(=O)N(Cc2cc(C(F)(F)F)cc(C(F)(F)F)c2)[C@H]1c1ccc(CO)cc1`, the composite z-score is 0.362 in assay [1]; -0.49 in assay [6]; 0.0074 in [7]; 0.325 with Torsin-1A (Homo sapiens) [8]; 0.201 in the assay with Torsin-1A (Homo sapiens) [9]; 0.363 in assay [10]. The composite z-score in [12] is 0.114. Also, the z-score in assay [2] is -1.49 (inactive); in assay [3], -0.483 (inactive); in [4] it was 0.701 (inactive); in [5] it was -1 (inactive); in [11], 0.648 (inactive); in [13] it was 2.54 (inactive). The z-score in assay [14] is 0.0323 (inactive); in assay [15] it was 0.473 (inactive); in [16], 0.257 (inactive); in [17], 0.751; in [18] it was 0.16 (inactive); in assay [19], 0.746 (inactive). The z-score in [20] was 1.11.
Regarding `CC(C)c1ccc(NN2C(C(O)c3ccccc3)C=CC3C(=O)N(c4ccccc4)C(=O)C32)cc1` (stereo not given), the composite z-score in [1] is 0.297; in assay [6] it was 0.576; in [7], 0.271; with Torsin-1A (Homo sapiens) [8], -0.388; with Torsin-1A (Homo sapiens) [9], 0.514; in assay [10], -0.983. Besides, in [12], the composite z-score was found to be 0.395. Further, the z-score in assay [2] is -0.0828 (inactive); in assay [3] it was -0.89 (inactive); in assay [4], 0.433 (inactive); in assay [5], -0.0336 (inactive); in [11] it was 0.2 (inactive); in assay [13], 4.51 (inactive). Further, the z-score was 1.97 (inactive) in assay [14]; 0.506 (inactive) in [15]; 1.42 (inactive) in assay [16]; -0.396 in [17]; -0.365 (inactive) in assay [18]; -2.49 (inactive) in [19]. Further, the z-score in assay [20] is -2.48.
On to `C=C(COC)/C(=C/C[C@@H](OC(C)=O)c1cccc(OCCO)c1)c1cnc2ccccc2c1`, for which the composite z-score in [1] is 0.603; in assay [6], 0.897; in [7], -0.0131; with Torsin-1A (Homo sapiens) [8], 0.14; with Torsin-1A (Homo sapiens) [9], 0.499; in assay [10] it was 1.83. In addition, the composite z-score in assay [12] was found to be 0.106. Also, the z-score in [2] is -2.14 (inactive); in assay [3] it was 0.0432 (inactive); in assay [4], 2.53 (inactive); in [5] it was -0.444 (inactive); in assay [11] it was 0.441 (inactive); in assay [13], 22.7 (active). The z-score in assay [14] was 4.9 (inactive); in [15], 0.377 (inactive); in assay [16] it was 1.58 (inactive); in [17], 0.249; in assay [18] it was -1.21 (inactive); in assay [19], -0.77 (inactive). In [20], this compound showed a z-score of -2.27.
For `C=CCOC(=O)[C@@H]1[C@H]2C(=O)O[C@H](c3ccccc3)[C@H](c3ccccc3)N2[C@H](c2ccc(OCCOC(=O)[C@H]3C[C@H]4C(=O)N[C@@H](CCCCN(C)C)C(=O)N4[C@H]3c3cccc(OCCO)c3)cc2)[C@@]12C(=O)Nc1ccccc12`, the composite z-score was -0.234 in assay [1]; 1.61 in assay [6]; -0.141 in [7]; 1.2 in the assay with Torsin-1A (Homo sapiens) [8]; 0.824 with Torsin-1A (Homo sapiens) [9]; 0.769 in assay [10]. The compound also displayed a composite z-score in [12] of 0.464. Moreover, the z-score was 0.132 (inactive) in [2]; -0.306 (inactive) in assay [3]; -0.394 (inactive) in assay [4]; -0.647 (inactive) in [5]; 0.171 (inactive) in [11]; 0.323 (inactive) in assay [13]. The z-score was 0.0285 (inactive) in [14]; -0.703 (inactive) in assay [15]; 0.0555 (inactive) in assay [16]; -0.547 in [17]; 0.209 (inactive) in assay [18]; -0.186 (inactive) in [19]. The compound further returned a z-score in assay [20] of -0.538.
For the compound `CCOC(=O)C=C1C[C@@H](c2cccc([N+](=O)[O-])c2)O[C@@H](c2cccc([N+](=O)[O-])c2)O1`, the composite z-score was determined as 0.719 in assay [1]; 0.865 in assay [6]; 0.503 in [7]; 0.167 with Torsin-1A (Homo sapiens) [8]; 0.582 in the assay with Torsin-1A (Homo sapiens) [9]; 0.147 in assay [10]. Further, the composite z-score in assay [12] was found to be 1.21. The z-score is -3.18 (inactive) in [2]; 0.397 (inactive) in assay [3]; -0.527 (inactive) in assay [4]; -0.495 (inactive) in assay [5]; -0.546 (inactive) in assay [11]; 1.65 (inactive) in assay [13]. The z-score in assay [14] is 1.11 (inactive); in [15] it was -0.481 (inactive); in assay [16], 0.66 (inactive); in [17] it was -0.125; in assay [18], 0.325 (inactive); in [19], 0.481 (inactive). Further, in assay [20], the z-score was 1.28.

The record behind these values is PubChem BioAssay.
